# Reference: a collection of fitness landscapes (doi:10.1126/science.1257360)
# The full ranking holds about 140,000 sequences; the median of “enrichment ratio after two sorts for PhoP signalling” is about 0, and the highest 2% start at about 11. This is one part of a sample in which the highest values are shown more often than they occur.
# B1: PhoQ; a variant is named by its letters at X, in order, P23837 (parent)
# chain: MKKLLRLFFPLSLRVRFLLATAAVVLVLSLAYGMVALIGYSVSFDKTTFRLLRGESNLFYTLAKWENNKLHVELPENIDKQSPTMTLIYDENGQLLWAQRDVPWLMKMIQPDWLKSNGFHEIEADVNDTSLLLSGDHSIQQQLQEVREDDDDAEMTHSVAVNVYPATSRMPKLTIVVVDTIPVELKSSYMVWSWFIYVLSANLLLVIPLLWVAAWWSLRPIEALAKEVRELEEHNRELLNPATTRELTSLVRNLNRLLKSERERYDKYRTTLTDLTHSLKTPLXXLQXXLRSLRSEKMSVSDAEPVMLEQISRISQQIGYYLHRASMRGGTLLSRELHPVAPLLDNLTSALNKVYQRKGVNISLDISPEISFVGEQNDFVEVMGNVLDNACKYCLEFVEISARQTDEHLYIVVEDDGPGIPLSKREVIFDRGQRVDTLRPGQGVGLAVAREITEQYEGKIVAGESMLGGARMEVIFGRQHSAPKDE
# Variants of: B1
# Experiment: enrichment ratio after two sorts for PhoP signalling (ratio (wild type AVST 3.29)); higher = more functional
# Settings: with PhoP (E. coli)
row,Variant,enrichment ratio
1,EGVS,≤ 0.25
2,WVKG,≤ 0.25
3,NCEQ,≤ 0.25
4,GGVL,7.68
5,NKTR,≤ 0.25
6,AKIL,18.4
7,WICL,≤ 0.25
8,ANCL,21.8
9,AQRL,≤ 0.25
10,NICL,3.87
11,TKIL,8.86
12,ADIL,8.79
13,AQCL,16
14,AWCL,0.642
15,AKCL,3.3
16,AICL,17.5
17,AQEL,≤ 0.25
18,EAPP,≤ 0.25
19,VFQT,≤ 0.25
20,VNLF,≤ 0.25
21,YIYL,≤ 0.25
22,IDEK,≤ 0.25
23,TVNP,≤ 0.25
24,YDMC,≤ 0.25
25,WVMR,≤ 0.25

row,Variant,enrichment ratio
1,KNDA,≤ 0.25
2,NLGK,≤ 0.25
3,IKGA,≤ 0.25
4,WTQR,≤ 0.25
5,AHSG,6.86
6,AVSG,16.7
7,ACSR,7.12
8,WISN,≤ 0.25
9,AISG,19
10,ARSG,≤ 0.25
11,ACSG,12.3
12,ADSG,1.26
13,TISN,13.4
14,KKSG,≤ 0.25
15,TIKN,≤ 0.25
16,ACSN,4.45
17,FHWW,≤ 0.25
18,EFGD,≤ 0.25
19,HEGI,≤ 0.25
20,PMHY,≤ 0.25
21,DEAG,≤ 0.25
22,PCRA,≤ 0.25
23,MPIN,≤ 0.25
24,QRYD,≤ 0.25
25,DRYI,≤ 0.25

row,Variant,enrichment ratio
1,RDAL,≤ 0.25
2,KVFV,≤ 0.25
3,TISG,19.4
4,WISG,≤ 0.25
5,PISG,≤ 0.25
6,VGFY,≤ 0.25
7,MQYW,≤ 0.25
8,TMLQ,12.2
9,KQLQ,≤ 0.25
10,DPLQ,≤ 0.25
11,SALQ,17.5
12,YALQ,4.04
13,MMLQ,≤ 0.25
14,NMLQ,≤ 0.25
15,TPLQ,≤ 0.25
16,SQLQ,13.6
17,SNLQ,15.3
18,LNLQ,≤ 0.25
19,SILQ,6.96
20,YDYH,≤ 0.25
21,SRDH,≤ 0.25
22,TGMF,9.36
23,FPKH,≤ 0.25
24,PMKR,≤ 0.25
25,KGCL,≤ 0.25

row,Variant,enrichment ratio
1,DMWF,≤ 0.25
2,SAVH,7.41
3,DYTW,≤ 0.25
4,SELQ,27.9
5,SPLQ,≤ 0.25
6,SRLQ,0.442
7,SFLQ,2.41
8,SQLT,11
9,SQLS,7.34
10,KYLQ,≤ 0.25
11,SQLA,11.7
12,SSLQ,14.5
13,SLLQ,7.5
14,SYLQ,2.49
15,STLQ,18.3
16,SFQN,≤ 0.25
17,PRSD,≤ 0.25
18,SGLQ,16.6
19,RGLQ,≤ 0.25
20,SGLR,≤ 0.25
21,KDLQ,≤ 0.25
22,TDLQ,18.8
23,LTLQ,2.15
24,HQEY,≤ 0.25
25,FHKA,≤ 0.25

row,Variant,enrichment ratio
1,RKDF,≤ 0.25
2,TFCG,5.19
3,GSDK,≤ 0.25
4,GSLT,9.31
5,GSDN,≤ 0.25
6,GSLA,6.7
7,GSLI,15.5
8,GSLS,11.8
9,AIWD,≤ 0.25
10,LESL,≤ 0.25
11,MELM,17.7
12,MKLM,7.36
13,NELM,≤ 0.25
14,TELM,13.8
15,QELM,≤ 0.25
16,MFLM,≤ 0.25
17,RAGW,≤ 0.25
18,SSNF,1.62
19,MSMS,≤ 0.25
20,MSMG,2.86
21,MSNL,≤ 0.25
22,MSMD,≤ 0.25
23,MSHK,≤ 0.25
24,MSML,14.3
25,MSLV,14.7

row,Variant,enrichment ratio
1,MSWV,10.2
2,MSMI,23.5
3,MSMV,12.7
4,MSLS,5.72
5,DWAP,≤ 0.25
6,DRKM,≤ 0.25
7,HNAE,≤ 0.25
8,LMAI,≤ 0.25
9,EHKQ,≤ 0.25
10,REPP,≤ 0.25
11,MSLE,3.24
12,QDWQ,≤ 0.25
13,MLWQ,≤ 0.25
14,RTWQ,≤ 0.25
15,MFWQ,≤ 0.25
16,QIWQ,34.4
17,QSWQ,33.6
18,TGWQ,22.6
19,QFWQ,≤ 0.25
20,MCWQ,≤ 0.25
21,KSWQ,≤ 0.25
22,MSWQ,14.5
23,WIWQ,≤ 0.25
24,SRES,≤ 0.25
25,PTVM,≤ 0.25

row,Variant,enrichment ratio
1,GKLF,≤ 0.25
2,IMPS,≤ 0.25
3,KGLY,≤ 0.25
4,FVII,≤ 0.25
5,VELP,≤ 0.25
6,RMVC,≤ 0.25
7,DREF,≤ 0.25
8,PGRT,≤ 0.25
9,MMWQ,≤ 0.25
10,QLWQ,11.9
11,MHWQ,≤ 0.25
12,MRWQ,≤ 0.25
13,MGWQ,24.5
14,MGGG,≤ 0.25
15,TPWQ,≤ 0.25
16,MIWQ,24.2
17,NVWQ,≤ 0.25
18,REHV,≤ 0.25
19,INFD,≤ 0.25
20,HGVS,≤ 0.25
21,ASCK,22.8
22,ASCQ,4.02
23,ASQV,1.45
24,ASIV,11.4
25,ASIE,0.421

row,Variant,enrichment ratio
1,ASCV,18.9
2,ASTW,≤ 0.25
3,ASNM,5.71
4,ASCP,≤ 0.25
5,ASIS,7.49
6,ASCA,13.5
7,KSCK,≤ 0.25
8,DLCQ,≤ 0.25
9,APTW,≤ 0.25
10,NWDH,≤ 0.25
11,QMYQ,7.96
12,QHMS,≤ 0.25
13,ASFG,1.66
14,ADIN,≤ 0.25
15,ATIN,11.9
16,AITV,6.12
17,ASTV,12.1
18,YTIN,≤ 0.25
19,ANTV,16.3
20,AHTV,≤ 0.25
21,ASDV,≤ 0.25
22,ASCG,18.9
23,ASGG,4.75
24,VRTV,≤ 0.25
25,HSQP,≤ 0.25

row,Variant,enrichment ratio
1,RWHM,≤ 0.25
2,HETV,4.78
3,RMYW,≤ 0.25
4,EHNH,≤ 0.25
5,VGEA,≤ 0.25
6,SAAE,≤ 0.25
7,RITI,≤ 0.25
8,GKRA,≤ 0.25
9,VRCM,≤ 0.25
10,ASNK,≤ 0.25
11,ASIN,12
12,ASVN,7.54
13,ASIM,14.6
14,KSIN,≤ 0.25
15,TSIA,2.99
16,KSIA,≤ 0.25
17,ASIA,13.9
18,ASCM,11.6
19,ASIR,0.563
20,PHTE,≤ 0.25
21,IMWY,≤ 0.25
22,TLSA,7.98
23,KLEH,≤ 0.25
24,ISEL,≤ 0.25
25,VMQA,≤ 0.25

row,Variant,enrichment ratio
1,GMPK,≤ 0.25
2,MLTV,≤ 0.25
3,ASAE,5.56
4,AVTV,12.1
5,ASTC,5.39
6,TNTV,10.2
7,AMTV,9.95
8,ASRC,≤ 0.25
9,MNTV,12.2
10,ASIC,12.1
11,ASAV,11.5
12,ASWV,≤ 0.25
13,AWTV,≤ 0.25
14,DPKY,≤ 0.25
15,MCMW,≤ 0.25
16,PTRL,≤ 0.25
17,ETSM,≤ 0.25
18,LHSW,≤ 0.25
19,VRCC,≤ 0.25
20,ASII,12.7
21,ASCE,4.22
22,ASIT,9.21
23,ASCS,4.46
24,ASFH,≤ 0.25
25,ASCC,18.2

row,Variant,enrichment ratio
1,ASIL,19.5
2,ASIQ,5.62
3,ASWL,5.05
4,ASCI,19.9
5,ASWN,≤ 0.25
6,DFLG,≤ 0.25
7,RMGP,≤ 0.25
8,MITD,≤ 0.25
9,PINH,≤ 0.25
10,EKTC,≤ 0.25
11,QEPD,≤ 0.25
12,ERFK,≤ 0.25
13,LKWG,≤ 0.25
14,TNVF,≤ 0.25
15,ASCL,20.8
16,ASPL,1.12
17,TARQ,≤ 0.25
18,HHQY,≤ 0.25
19,SPST,≤ 0.25
20,KSST,≤ 0.25
21,TSST,15
22,NSST,≤ 0.25
23,SLST,2.81
24,SSST,12.7
25,QMYK,≤ 0.25

row,Variant,enrichment ratio
1,QIPN,≤ 0.25
2,FCES,≤ 0.25
3,VVSR,≤ 0.25
4,QSAE,≤ 0.25
5,QGWV,18.5
6,FSWV,≤ 0.25
7,QSYV,14.9
8,NAWV,≤ 0.25
9,QAWV,20.2
10,FSAV,0.409
11,KSYV,≤ 0.25
12,FFWV,≤ 0.25
13,QEYV,≤ 0.25
14,KAWV,≤ 0.25
15,QSAV,12.1
16,TGVE,≤ 0.25
17,HYPL,≤ 0.25
18,AGIC,3.1
19,RPIA,≤ 0.25
20,TYVT,≤ 0.25
21,AHFF,≤ 0.25
22,HDNT,≤ 0.25
23,WSHN,≤ 0.25
24,PSPA,≤ 0.25
25,LQDQ,≤ 0.25

row,Variant,enrichment ratio
1,WDVC,≤ 0.25
2,DEVE,≤ 0.25
3,QGMS,≤ 0.25
4,KSAV,≤ 0.25
5,MMAV,5.57
6,QPWV,≤ 0.25
7,QQVK,≤ 0.25
8,TSAV,16.5
9,QSWV,22.9
10,QLWV,≤ 0.25
11,QGIV,≤ 0.25
12,QRWV,≤ 0.25
13,QGMV,23.6
14,QQWV,11.8
